Among the data in PubChem BioAssay AID588335 (The Scripps Research Institute Molecular Screening Center, 2011) are inhibition values, retold here.

By inhibition is commonly meant the drop in the measured response relative to a control, in per cent.

Out of some 360,000 compounds screened, about 4,500 (1.2%) were called active. Shown is part of a subset that was picked to be rich in actives. Unmarked numbers belong to inactive results. Cut-off read from the data, not from the text of the source: active = inhibition above about 30%; inactive = the rest.

A short description of the assay: GDH-TPI coupling enzyme inhibitors, primary screen, artefact control for M. tuberculosis FBA inhibitor project, biochemical, absorbance, full deck (AID 588335).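 Note: 0% = DMSO wells and 100% = wells lacking the enzyme.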 The conditions noted are these: GDH-TPI coupled enzyme counterscreen, NADH absorbance; at 4.8 µM; stronger effect = higher value. (The purpose of a counterscreen is to sort out artefacts and off-target activity.)
Consider `COc1cc(Cn2c3ccc(NC(=O)CC(C)c4ccccc4)cc3c(=O)n2C)ccc1F` (stereo not given), for which the inhibition was 4%. The same measure for `COc1ccc(N2CCN(C(=O)CNS(=O)(=O)c3ccc(C)c(C)c3)CC2)cc1`: 10.1%. The same measure for `CN(CCc1ccccc1)C(=O)c1cccc(NC(=O)Cc2cccc(NC(=O)C3CCCN(C(=O)C4CCC4)C3)c2)c1` (stereo not given): 4.55%. The same measure for `C/C(=N\NC(=O)C(N)=O)c1ccc2c(c1)OCCO2`: 0.63%; for `COCCNc1cc(NCCOC)c([N+](=O)[O-])cc1[N+](=O)[O-]`: 15.1%. On to `O=C(Nc1sc2c(c1-c1nc3ccccc3[nH]1)CCCC2)C1CC1`, for which the inhibition was 12.9%. On to `O=C(O)CCn1c(SCc2cc(=O)n3ccccc3n2)nc2ccsc2c1=O`, for which the inhibition was 7.77%.

In the case of `O=C(NCc1ccccc1Cl)C1CCC(CNc2c(N3CCCCC3)c(=O)c2=O)CC1` (stereo not given), the inhibition is 4.69%.

As to `Cc1cc(C)nc(N/N=C/c2c(CO)cnc(C)c2O)n1`, the inhibition was 16.2%. The same measure for `NS(=O)(=O)c1ccc(NC2=CC(c3ccc(F)cc3)N(c3ccc(S(N)(=O)=O)cc3)C2=O)cc1` (stereo not given): 4.35%; for `CC1CCN(C(=O)COC(=O)c2cc(=O)[nH]c3ccccc23)CC1`: 13.7%; for `COC(=O)c1cc(S(=O)(=O)N2CCC(C(N)=O)CC2)oc1C`: 0.74%.

Take `COc1ccc(N2CCN(CCNC(=O)c3nnc(Cc4c(F)cccc4Cl)o3)CC2)cc1`: the inhibition was 5.33%. The same measure for `COc1ccc(OC)c(/C=C/C(=O)c2ccc3c(c2)OCO3)c1`: 7.32%. The same measure for `COc1cc(OC)cc(C(=O)N[C@H](C(=O)Nc2nc3ccccc3[nH]2)C(C)C)c1`: 12.4%. The same measure for `O=C(CNC(=O)c1ccccc1Br)NNC(=O)c1cccs1`: -3.45%. Turning to `COc1ccc([C@H]2CC(=O)C=C(/C=C/c3ccccc3)C2)cc1`, the inhibition was 37.2% (active). The same measure for `COCCN(C(=O)c1ccccc1F)c1c(N)n(Cc2ccccc2)c(=O)[nH]c1=O`: -6.6%; for `COc1ccc(C(=O)Oc2ccc(-c3nnco3)cc2)cc1S(=O)(=O)N1CCOCC1`: 7.83%. The same measure for `COc1ccc(CNC(=O)c2c(C)cc(=O)oc2C)cc1OC`: 5.96%; for `Cc1c(Cl)c([N+](=O)[O-])nn1Cc1ccc(C(=O)N/N=C\c2cc(Cl)ccc2O)o1`: 4.27%; for `C/C(=N\NC(=O)c1cccc([N+](=O)[O-])c1)c1cccnc1`: 3.57%. The same measure for `CCN(CC)c1ccc(/C=N/Nc2nc(C)cc(=O)[nH]2)cc1`: 37.7% (active); for `O=C(CCNC(=O)c1ccccc1)NN=Cc1ccc(Br)o1`: 8.77%. Take `COc1ccc(/C=N/N=C/c2c[nH]c(=O)c(C#N)c2Nc2ccccc2)cc1`: the inhibition is 50.2% (active). The same measure for `O=C(NC1CCC(O)CC1)c1ccc(S(=O)(=O)NCc2ccco2)cc1` (stereo not given): 11.2%. The same measure for `CSc1ccccc1NC(=O)c1cc(Cl)sc1Cl`: -10.3%. As to `Cc1c(C)c2c(OCC(=O)N[C@@H](C(=O)O)c3ccccc3)cc3c(c2oc1=O)CCC(C)(C)O3`, the inhibition was 35.3% (active). The same measure for `Cc1cc(NC(=O)/C=C/C(=O)N(c2ccccc2C)C(C(=O)NC2CCCC2)c2ccc(F)cc2)no1` (stereo not given): 15.8%; for `CCc1nnc(NC(=O)c2ccco2)s1`: 15.9%; for `Cc1cc[n+](-c2[nH]c(=O)sc2/C=N/NC(=O)c2ccccc2[O-])cc1C`: 30.5%. The same measure for `O=C(CSc1ccc(/C=N/NC(=O)c2cccc(F)c2)o1)Nc1ccccc1`: 33.1% (active); for `CC1=NNC(=O)C1CCC(=O)N/N=C\c1cccc(Cl)c1` (stereo not given): -3.82%; for `CN(C(=O)CSc1nc(C2CC2)nc2ccccc12)c1nc(-c2ccccc2)cs1`: 8.44%. The same measure for `O=C(Nc1nnc(Cc2ccc(Cl)cc2)s1)c1ccncc1`: 16.2%; for `Cc1cn(C2CC(O)C(CO)O2)c(=O)n(CCCc2ccccc2)c1=O` (stereo not given): -7.8%; for `O=C(Nc1ccccc1F)c1cc(S(=O)(=O)N2CCCCC2)cs1`: -3.77%. Consider `CC(Oc1cc2oc(=O)c3c(c2cc1Cl)CCCC3)C(=O)NCc1ccncc1` (stereo not given), for which the inhibition is 30.8% (active).

Turning to `CCN(CC)c1ccc(/C=N/NC(=O)CNC(=O)c2cccnc2)cc1`, the inhibition was 33.1% (active).

Consider `COc1cc(NC(=O)C2=CC(c3ccc(C)cc3)=NS(=O)(=O)N2C)cc(OC)c1OC`, for which the inhibition is 27.7%. Take `CCn1ccnc1CNC(=O)CC1C(=O)NCCN1CCCc1ccccc1` (stereo not given): the inhibition is 1.04%. The same measure for `CCc1cc(=O)oc2c(C)c(OCC(=O)N3CC[C@@]4(O)CCCC[C@H]4C3)ccc12`: 7.84%; for `Cc1cc(=O)oc2c3c(cc(OCC(=O)NCCC(=O)N[C@@H](C)C(=O)O)c12)OC(C)(C)CC3`: 15.1%; for `O=C(CNc1cccc(S(=O)(=O)N2CCCCC2)c1)Nc1ccccc1F`: 5.6%.

Turning to `COC(=O)C(C(=O)Nc1cccc(C)n1)C1CCCCCC1` (stereo not given), the inhibition was 14.9%.

As to `CCc1ccc(C(=O)COC(=O)c2ccco2)cc1`, the inhibition was -8.19%. The same measure for `C[C@@H]1O[C@@H](OC[C@H]2O[C@@H](Oc3c(-c4ccc(O)cc4)oc4cc(O)cc(O)c4c3=O)[C@H](O)[C@@H](O)[C@@H]2O)[C@H](O)[C@H](O)[C@H]1O`: 17.6%. On to `CC1CCN(C2=NC(=O)/C(=C/c3cn[nH]c3-c3ccccc3)S2)CC1`, for which the inhibition was 33.8% (active). For the molecule `Clc1cccc(-c2nc3nc4ccccc4nc3n2Cc2ccco2)c1`, the inhibition was 33.2% (active). The same measure for `CCn1c(Cc2ccc(OC)cc2)nnc1SCC(=O)Nc1ccc(N2CCOCC2)cc1`: -0.78%. The same measure for `COc1ccc(CCC(=O)Nc2ccc(Cl)c(S(=O)(=O)N3CCOCC3)c2)cc1OC`: 5.73%.

Take `COc1ccc(-c2cc3ccc(OCc4nn[nH]n4)cc3oc2=O)cc1`: the inhibition was 34.6% (active). As to `CC(CNS(=O)(=O)c1ccc(Br)cc1)CN(C)C` (stereo not given), the inhibition is -2.58%. The same measure for `Cc1c(C=O)c2ccccn2c1C(=O)c1ccncc1`: 23.7%; for `Oc1c(Br)cc(/C=N/NC(=S)NCC2CCCO2)cc1Br` (stereo not given): 37.8% (active); for `O=C(C1CCCO1)N1CCC(c2nc3ccccc3[nH]2)CC1` (stereo not given): -7.92%. The same measure for `Cc1ccc(C(=O)N/N=C\c2cc(Br)c(Br)o2)cn1`: 9.96%; for `O=C(NC(=S)Nc1cc(C(F)(F)F)ccc1N1CCOCC1)c1ccc(-c2cccc(Cl)c2)o1`: -2.21%. The same measure for `CCOC(=O)c1ccc(S(=O)(=O)N(CCO)Cc2cc3cc(OC)c(OC)cc3[nH]c2=O)cc1`: 20.5%; for `Cc1cccc(C)c1-n1c(C)cc(/C=C2\C(=O)NN(c3ccccc3)C2=O)c1C`: 33% (active); for `FC(F)(F)c1ccc2c3n(nc2c1)CCN=C3c1ccc(Cl)cc1`: 9.17%.

For the molecule `CCOc1ccc(-n2c(SCC(=O)Nc3ccc(OC)cc3)nc3sc4c(c3c2=O)CCN(C)C4)cc1`, the inhibition is 19.9%.

Consider `Cc1ccc(C(=O)Nc2c(C#N)c(C)c(C)n2Cc2ccccc2)cc1`, for which the inhibition is -3.02%.

`Cc1ccc(C)c(NC2=NCC(=O)N2c2ccc3c(c2)OCCO3)c1`: the inhibition was -1.83%. The same measure for `CCCOc1cccc(C(=O)Nc2nnn(CCC)n2)c1`: 3.11%; for `COCCN(CCOC)c1nc(N)c2c(N)nc3c(c2c1C#N)CC(=O)N3Cc1ccc(Cl)cc1`: 13.7%. As to `COc1ccc(NC(=O)CCCNC(=O)Cn2cnc3sc4c(c3c2=O)CCCC4)cc1OC`, the inhibition was 4.67%. The same measure for `COc1ccc2[nH]c(C(=O)N/N=C/c3cc(OC)c(OC)c(OC)c3)cc2c1`: 63% (active); for `NC(=O)Cn1cc(/C=N\NS(=O)(=O)c2ccccc2)c2ccccc21`: 8.87%; for `COc1cc(OC)c(C(=O)NNC(=O)c2ccc(NS(=O)(=O)c3cccs3)cc2)cc1OC`: 12.8%. The same measure for `Cc1cc(C=O)c(C)n1-c1ccc(NC2CCCCC2)c([N+](=O)[O-])c1`: 0.62%; for `C=CCN1C(=O)C(Cc2cccc(Cl)c2)S/C1=N/N=C/c1ccco1` (stereo not given): 17.9%. The same measure for `CC(C)c1ccccc1OCC(O)CN(CC(O)COc1cccc2ccccc12)C(C)C` (stereo not given): 6.49%. Regarding `COc1ccc(CC(=O)c2ccc(O)cc2O)cc1OC`, the inhibition is 26.1%. As to `Cc1ccc(NC2=NC(c3ccccc3)n3c(nc(C)cc3=O)N2)cc1` (stereo not given), the inhibition was 4.69%.

Take `COc1cc(/C=C/C(=O)OCC(=O)N2CCOCC2)ccc1OCC#N`: the inhibition is 5.68%. The same measure for `CC(C)(C)CC(C)(C)NCC(O)COCCOc1ccc(Br)cc1` (stereo not given): -7.87%; for `COc1ccc(/C=C2\SC(=O)N(CCC(=O)NCCCn3ccnc3)C2=O)cc1`: 43.6% (active); for `Cc1onc(-c2ccccc2)c1-c1nnc(COC(=O)c2ccc(N(C)C)cc2)o1`: 16.8%. With `CCOc1ccc(CN(C)C(=O)c2ccc(=O)[nH]c2)cc1`, the inhibition was 1.51%. The same measure for `COc1ccc(/C=C/C(=O)NC(=S)N2CCCC(C(N)=O)C2)cc1` (stereo not given): 48.8% (active); for `COc1ccccc1CCNC(=O)C1CCN(C(=O)/C=C/c2ccccc2)CC1`: 1.82%.

For `Cc1ccc(C(=O)NCC(c2cccs2)N(C)C)cc1S(=O)(=O)N1CCOCC1` (stereo not given), the inhibition is 3.9%. The same measure for `Cc1c(-c2nn(C)c(=O)c3ccccc23)oc2ccc(F)cc2c1=O`: 18%; for `COc1cc(OC)cc(-c2c(-c3ccc(F)cc3)c3cc(-c4ccc5cc[nH]c5c4)ccc3n2C)c1`: 43.2% (active); for `CCOc1ccccc1-c1cc(C(=O)N/N=C(\C)c2cccnc2)c2ccccc2n1`: 19.2%. The same measure for `CC(OC(=O)Cc1ccc(F)cc1)C(=O)N1CCc2ccccc21` (stereo not given): 3.45%; for `CC(=O)C1=C(O)C(=O)N(c2ccc(Br)cc2)C1c1ccc([N+](=O)[O-])cc1` (stereo not given): 21.6%. The same measure for `COc1ccccc1CNC(=O)COn1nnc2ccc(S(=O)(=O)N3CCOCC3)cc21`: -5.57%.

Regarding `O=C(O)C1CCCN1S(=O)(=O)c1ccc2c(c1)CCC2` (stereo not given), the inhibition is -0.82%. The same measure for `O=C(NNS(=O)(=O)c1ccccc1C(F)(F)F)c1cc2ncc(C(F)(F)F)cc2s1`: 12.3%.

As for `COc1ccc2sc(-c3ccccc3OC)c(-c3ccc(OCCN4CCCC4)cc3)c2c1`, the inhibition was 8.81%. Consider `COc1ccc(/C=N/Nc2cc(N3CCOCC3)nc(C)n2)c(OC)c1`, for which the inhibition was 68.5% (active). The same measure for `Cn1c(SCC(=O)Nc2ccc(N3CCOCC3)cc2)nnc1C(F)(F)F`: 2.16%; for `O=c1c(Cl)c(NCc2ccc(F)cc2Cl)cnn1C12CC3CC(CC(C3)C1)C2`: -9.45%.
